Assay [1] deals with Aldehyde dehydrogenase, mitochondrial (Homo sapiens) (UniProt P05091). Briefly: qHTS for Inhibitors of the Aldehyde Dehydrogenase Family (ALDH2) Confirmatory screens (AID 2061303; active means well fitted inhibition curve with a large enough effect; title and protocol of this record describe different tests; further: nearly all actives have a fitted effect of over 45% in size). To be noted: ALDH inhibition qHTS; series mostly up to 45.4 µM.
Assay [2] shares this target. Briefly: qHTS for Inhibitors of the Aldehyde Dehydrogenase Family (ALDH2) Primary screen (AID 2061308). Further: nearly all actives have a fitted effect of over 55% in size. The following applies: ALDH2 enzyme inhibition qHTS, 1536-well; series mostly up to 56 µM.
For assay [3], the target named is Retinal dehydrogenase 2 (Homo sapiens) (UniProt O94788). Description: qHTS for Inhibitors of the Aldehyde Dehydrogenase Family (ALDH1A2) Confirmation screens (AID 2061314). Further: nearly all actives have a fitted effect of over 65% in size. Further: potency means the concentration at half of the fitted maximal effect. To be noted: ALDH1A2 enzyme inhibition qHTS confirmation; series mostly up to 45.9 µM.
The target in assay [4] is Retinaldehyde dehydrogenase 3 (Homo sapiens) (UniProt P47895). Briefly: qHTS for Inhibitors of the Aldehyde Dehydrogenase Family (ALDH1A3) Primary screen (AID 2061315). To be noted: ALDH inhibition qHTS; series mostly up to 56 µM.
In assay [5] the target is Aldehyde dehydrogenase 1A1 (Homo sapiens) (UniProt P00352). Description: qHTS for Inhibitors of the Aldehyde Dehydrogenase Family (ALDH1A1) Confirmatory screens (AID 2061316). Further: nearly all actives have a fitted effect of over 65% in size. To be noted: ALDH inhibition qHTS; series mostly up to 47.3 µM.
Assay [6] addresses Retinaldehyde dehydrogenase 3 (Homo sapiens) (UniProt P47895). Briefly: qHTS for Inhibitors of the Aldehyde Dehydrogenase Family (ALDH1A3) Validation screen (AID 2061312). Further: nearly all actives have a fitted effect of over 45% in size. The following applies: ALDH1A3 enzyme inhibition qHTS validation, fluorescence; series mostly up to 84.7 µM.
Assay [7] can be described thus: BET inhibitor-based combinations targeting novel dependencies in MECOM-rearranged (r) AML: SET-2 cell line (AID 2202231). Further: potency means the concentration at half of the fitted maximal effect; nearly all actives have a fitted effect of over 35% in size. To be noted: SET-2 AML cells viability, CellTiter-Glo luminescence, 48 h; viability: stronger effect = lower value, concentration not given here. An outline of the steps: (§1)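 Each compound was tested at eleven concentrations on cells seeded at 500/well. After two days' incubation, ATP-based luminescence reported viability; responses relative to DMSO and blank wells yielded AUC and cell-line-centred Z-AUC.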

Assay [8] can be described thus: BET inhibitor-based combinations targeting novel dependencies in MECOM-rearranged (r) AML: OCI-AML3 cell line (AID 2202232). Further: potency means the concentration at half of the fitted maximal effect; nearly all actives have a fitted effect of over 35% in size. The following applies: CellTiter-Glo luminescence, 48 h; Potency: OCI-AML3 viability; series mostly up to 46 µM. The method, boiled down: as §1
Assay [9] can be described thus: BET inhibitor-based combinations targeting novel dependencies in MECOM-rearranged (r) AML: MV-4-11 cell line (AID 2202233). Further: potency means the concentration at half of the fitted maximal effect; nearly all actives have a fitted effect of over 45% in size. The following applies: MV-4-11 AML viability, CellTiter-Glo luminescence, 48 h; series mostly up to 46 µM. The method, boiled down: (§2)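 First, 500 cells per well were seeded; next, drugs were pinned as 11-point doses; then plates sat 48 hr in the incubator; finally CellTiter-Glo was added and luminescence read, with AUC and Z-AUC computed.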

The nature of assay [10]: BET inhibitor-based combinations targeting novel dependencies in MECOM-rearranged (r) AML: HNT-34 cell line (AID 2202234). Further: potency means the concentration at half of the fitted maximal effect; nearly all actives have a fitted effect of over 35% in size. To be noted: HNT-34 AML viability, CellTiter-Glo luminescence, 48 h; series mostly up to 46 µM. An outline of the steps: as §2
Assay [11] is described as follows: BET inhibitor-based combinations targeting novel dependencies in MECOM-rearranged (r) AML: UCSD-AML1 cell line (AID 2202235). Further: potency means the concentration at half of the fitted maximal effect; nearly all actives have a fitted effect of over 40% in size. To be noted: UCSD-AML1 AML cells viability, CellTiter-Glo, 48 h; series mostly up to 46 µM. An outline of the steps:
as §2

Assay [12] in a line: BET inhibitor-based combinations targeting novel dependencies in MECOM-rearranged (r) AML: AML-191 cell line (AID 2202236; further: potency means the concentration at half of the fitted maximal effect; nearly all actives have a fitted effect of over 35% in size). To be noted: AML-191 viability, CellTiter-Glo luminescence, 48 h; series mostly up to 46 µM. The method, boiled down: as §1
The nature of assay [13]: BET inhibitor-based combinations targeting novel dependencies in MECOM-rearranged (r) AML: AML-194 cell line (AID 2202237; further: potency means the concentration at half of the fitted maximal effect; nearly all actives have a fitted effect of over 40% in size). The following applies: AML-194 (MECOM-r AML) viability, CellTiter-Glo, 48 h; series mostly up to 46 µM. The method, boiled down: as §1

“And” between values parts separate entries of the source, which are not always exact repeats. Identical values can stand only once. Inconclusive results are not listed. The source made the active and inactive calls. Unless noted, the call rests on the fitted dose curve; in most records, active means well fitted curve in the direction sought with a large enough effect; inconclusive means small, poorly fitted or top-dose-only effect, or another doubt; inactive means no such curve, though single readings can be large; an effect the other way counts as inactive or inconclusive.

Take `N#Cc1c(-c2cccc(O)c2)no[n+]1[O-]`: the Potency result in assay [1], in assay [2] and in [4] was “inactive” throughout. Besides, the Potency in [3] is 2520 nM (active).

As for `CC(=O)c1c(C)cccc1O[C@@H]1O[C@H](CO)[C@@H](O)[C@H](O)[C@H]1O`, the Potency result in [2] is “inactive”.

`Cc1nc(NCc2ccc(-c3cccnc3)cc2)c2ccccc2n1`: the Potency result in [1], in assay [2], in [3], in assay [4] and in assay [5] was “inactive” each time.

Regarding `Cc1ccc2nc3sc(C(=O)NC4CCCCC4)cc3cc2c1`, the Potency entry in assay [1], in assay [2] and in [4] was “inactive” each time.

With `CCOC(=O)c1ccc(NC2CCCCC2)c(N)c1`, the Potency result in assay [2], in assay [6] and in assay [4] was “inactive” each time.

For the molecule `Cn1c(=O)cc(N2CCCC(N)C2)n(Cc2ccccc2C#N)c1=O` (stereo unspecified), the Potency entry in assay [2], in [6] and in [4] was “inactive” in each case.

For `COc1cc(/C=C/C=O)cc(OC)c1O[C@@H]1O[C@H](CO)[C@@H](O)[C@H](O)[C@H]1O`, in assay [2], the Potency result is “inactive”.

In the case of `CCCCNc1ncc2c(-c3ccc(CN4CCN(C)CC4)cc3)cn(C3CCC(O)CC3)c2n1` (stereo unspecified), the Potency entry in assay [2], in assay [6] and in [4] was “inactive” in each case. In addition, the Potency is 14.8 µM (active) and 11.8 µM (active) in assay [7]; 6.61 µM (active) and 4.68 µM (active) in assay [8]; 59 nM (active) and 93.4 nM (active) in assay [9]; 1.05 µM (active) and 1.18 µM (active) in assay [10]; 4.17 µM (active) and 3.32 µM (active) in [11]; 833 nM (active) and 1.18 µM (active) in assay [12]. In addition, the Potency in assay [13] is 742 nM (active) and 1.05 µM (active).

As to `COC(=O)C(CC1CCCC1)c1ccc(S(C)(=O)=O)cc1` (stereo unspecified), the Potency entry in assay [2], in assay [6] and in assay [4] was “inactive” throughout.

Regarding `N[C@@H]1c2cccnc2[C@H](OC(=O)N2CCC(n3c(=O)[nH]c4ncccc43)CC2)CC[C@H]1c1cccc(F)c1F`, the Potency result in assay [2], in [6] and in assay [4] was “inactive” in each case.
